Substitutions are numbered along the chain they refer to.

These results are taken from article PMC11006913.

Common to all, as to experiment: PBM; 200 nM protein, PBS
Common to all, as to details: dsDNA, one strand shown

The target in experiment [1] is T1, SIX6 (Homo sapiens, UniProt O95475 114-200, L167I).
T1 sequence: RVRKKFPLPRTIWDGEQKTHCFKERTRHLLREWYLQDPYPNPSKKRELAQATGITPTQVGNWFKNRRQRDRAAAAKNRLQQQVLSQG

Experiment [2] deals with T2, SIX6 (Homo sapiens, UniProt O95475 114-200, L143V).
T2 sequence: T1 sequence with L30V, I54L

Experiment [3] deals with T3, SIX6 (Homo sapiens, UniProt O95475 114-200, H141N).
T3 sequence: T1 sequence with H28N, I54L

For experiment [4], the target named is T4, SIX6 (Homo sapiens, UniProt O95475 114-200, T165P).
T4 sequence: T1 sequence with T52P, I54L

Experiment [5] concerns the target T5, SIX6 (Homo sapiens, UniProt O95475 114-200, L167M).
T5 sequence: T1 sequence with I54M

Experiment [6] concerns the target T6, SIX6 (Homo sapiens, UniProt O95475 114-200, L143M).
T6 sequence: T1 sequence with L30M, I54L

The target in experiment [7] is T7, SIX6 (Homo sapiens, UniProt O95475 114-200, L143I).
T7 sequence: T1 sequence with L30I, I54L

Experiment [8] concerns the target T8, SIX6 (Homo sapiens, UniProt O95475 114-200, T165G).
T8 sequence: T1 sequence with T52G, I54L

Experiment [9] concerns the target T9, SIX6 (Homo sapiens, UniProt O95475 114-200, T139Q).
T9 sequence: T1 sequence with T26Q, I54L

Experiment [10] addresses T10, SIX6 (Homo sapiens, UniProt O95475 114-200, T165A).
T10 sequence: T1 sequence with T52A, I54L

The target of experiment [11] is T11, SIX6 (Homo sapiens, UniProt O95475 114-200, L167V).
T11 sequence: T1 sequence with I54V

In experiment [12] the target is T12, SIX6 (Homo sapiens, UniProt O95475 114-200).
T12 sequence: T1 sequence with I54L

Experiment [13] deals with T13, SIX6 (Homo sapiens, UniProt O95475 114-200, T165I).
T13 sequence: T1 sequence with T52I, I54L

Regarding GGGTATCA, the binding signal with SIX6 [1] was 11.7 upbm affinity estimate (log intensity, higher = more binding, comparable within an allelic series); in the experiment with SIX6 [2], 10.5 upbm affinity estimate (log intensity, higher = more binding, comparable within an allelic series); in the experiment with SIX6 [3] it was 11.7 upbm affinity estimate (log intensity, higher = more binding, comparable within an allelic series); with SIX6 [4] it was 9.44 upbm affinity estimate (log intensity, higher = more binding, comparable within an allelic series); in the experiment with SIX6 [5], 11 upbm affinity estimate (log intensity, higher = more binding, comparable within an allelic series); with SIX6 [6] it was 11.4 upbm affinity estimate (log intensity, higher = more binding, comparable within an allelic series). Further, the binding signal is 10.6 upbm affinity estimate (log intensity, higher = more binding, comparable within an allelic series) in the experiment with SIX6 [7]; 11.8 upbm affinity estimate (log intensity, higher = more binding, comparable within an allelic series) in the experiment with SIX6 [8]; 11.6 upbm affinity estimate (log intensity, higher = more binding, comparable within an allelic series) in the experiment with SIX6 [9]; 11.6 upbm affinity estimate (log intensity, higher = more binding, comparable within an allelic series) with SIX6 [10]; 11.6 upbm affinity estimate (log intensity, higher = more binding, comparable within an allelic series) with SIX6 [11]; 11.4 upbm affinity estimate (log intensity, higher = more binding, comparable within an allelic series) with SIX6 [12]. Also, the binding signal with SIX6 [13] is 11.5 upbm affinity estimate (log intensity, higher = more binding, comparable within an allelic series).

For the sequence CATGATCA, the binding signal in the experiment with SIX6 [1] is 10.5 upbm affinity estimate (log intensity, higher = more binding, comparable within an allelic series); in the experiment with SIX6 [2], 9.91 upbm affinity estimate (log intensity, higher = more binding, comparable within an allelic series); in the experiment with SIX6 [3], 10.3 upbm affinity estimate (log intensity, higher = more binding, comparable within an allelic series); in the experiment with SIX6 [4], 9.68 upbm affinity estimate (log intensity, higher = more binding, comparable within an allelic series); in the experiment with SIX6 [5], 10.1 upbm affinity estimate (log intensity, higher = more binding, comparable within an allelic series); with SIX6 [6], 10.4 upbm affinity estimate (log intensity, higher = more binding, comparable within an allelic series). The binding signal with SIX6 [7] was 9.97 upbm affinity estimate (log intensity, higher = more binding, comparable within an allelic series); with SIX6 [8], 10.4 upbm affinity estimate (log intensity, higher = more binding, comparable within an allelic series); with SIX6 [9], 10.6 upbm affinity estimate (log intensity, higher = more binding, comparable within an allelic series); in the experiment with SIX6 [10], 10.3 upbm affinity estimate (log intensity, higher = more binding, comparable within an allelic series); in the experiment with SIX6 [11] it was 10.4 upbm affinity estimate (log intensity, higher = more binding, comparable within an allelic series); with SIX6 [12], 10.3 upbm affinity estimate (log intensity, higher = more binding, comparable within an allelic series). Further, the binding signal with SIX6 [13] was 10.2 upbm affinity estimate (log intensity, higher = more binding, comparable within an allelic series).

GTATATCA: the binding signal with SIX6 [1] is 11.2 upbm affinity estimate (log intensity, higher = more binding, comparable within an allelic series); in the experiment with SIX6 [2], 10.5 upbm affinity estimate (log intensity, higher = more binding, comparable within an allelic series); with SIX6 [3], 11.3 upbm affinity estimate (log intensity, higher = more binding, comparable within an allelic series); in the experiment with SIX6 [4], 9.99 upbm affinity estimate (log intensity, higher = more binding, comparable within an allelic series); in the experiment with SIX6 [5] it was 10.9 upbm affinity estimate (log intensity, higher = more binding, comparable within an allelic series); with SIX6 [6], 11.1 upbm affinity estimate (log intensity, higher = more binding, comparable within an allelic series). Further, the binding signal with SIX6 [7] is 10.5 upbm affinity estimate (log intensity, higher = more binding, comparable within an allelic series); in the experiment with SIX6 [8], 11.2 upbm affinity estimate (log intensity, higher = more binding, comparable within an allelic series); with SIX6 [9], 11.2 upbm affinity estimate (log intensity, higher = more binding, comparable within an allelic series); with SIX6 [10], 11.2 upbm affinity estimate (log intensity, higher = more binding, comparable within an allelic series); in the experiment with SIX6 [11], 11 upbm affinity estimate (log intensity, higher = more binding, comparable within an allelic series); with SIX6 [12] it was 11.1 upbm affinity estimate (log intensity, higher = more binding, comparable within an allelic series). Moreover, the binding signal with SIX6 [13] was 11.2 upbm affinity estimate (log intensity, higher = more binding, comparable within an allelic series).

As to GATATACC, the binding signal with SIX6 [1] was 11.1 upbm affinity estimate (log intensity, higher = more binding, comparable within an allelic series); with SIX6 [2], 10.4 upbm affinity estimate (log intensity, higher = more binding, comparable within an allelic series); in the experiment with SIX6 [3], 11.2 upbm affinity estimate (log intensity, higher = more binding, comparable within an allelic series); with SIX6 [4], 9.81 upbm affinity estimate (log intensity, higher = more binding, comparable within an allelic series); in the experiment with SIX6 [5], 10.9 upbm affinity estimate (log intensity, higher = more binding, comparable within an allelic series); in the experiment with SIX6 [6], 11 upbm affinity estimate (log intensity, higher = more binding, comparable within an allelic series). In addition, the binding signal with SIX6 [7] is 10.5 upbm affinity estimate (log intensity, higher = more binding, comparable within an allelic series); with SIX6 [8] it was 11.1 upbm affinity estimate (log intensity, higher = more binding, comparable within an allelic series); in the experiment with SIX6 [9], 11.2 upbm affinity estimate (log intensity, higher = more binding, comparable within an allelic series); in the experiment with SIX6 [10] it was 11.1 upbm affinity estimate (log intensity, higher = more binding, comparable within an allelic series); with SIX6 [11], 10.9 upbm affinity estimate (log intensity, higher = more binding, comparable within an allelic series); with SIX6 [12], 11 upbm affinity estimate (log intensity, higher = more binding, comparable within an allelic series). Further, the binding signal in the experiment with SIX6 [13] was 11.1 upbm affinity estimate (log intensity, higher = more binding, comparable within an allelic series).

As to CAGTATCA, the binding signal was 11.2 upbm affinity estimate (log intensity, higher = more binding, comparable within an allelic series) in the experiment with SIX6 [1]; 10.2 upbm affinity estimate (log intensity, higher = more binding, comparable within an allelic series) in the experiment with SIX6 [2]; 11.1 upbm affinity estimate (log intensity, higher = more binding, comparable within an allelic series) with SIX6 [3]; 9.69 upbm affinity estimate (log intensity, higher = more binding, comparable within an allelic series) in the experiment with SIX6 [4]; 10.5 upbm affinity estimate (log intensity, higher = more binding, comparable within an allelic series) with SIX6 [5]; 10.7 upbm affinity estimate (log intensity, higher = more binding, comparable within an allelic series) in the experiment with SIX6 [6]. Also, the binding signal is 10.3 upbm affinity estimate (log intensity, higher = more binding, comparable within an allelic series) in the experiment with SIX6 [7]; 11.2 upbm affinity estimate (log intensity, higher = more binding, comparable within an allelic series) with SIX6 [8]; 11 upbm affinity estimate (log intensity, higher = more binding, comparable within an allelic series) with SIX6 [9]; 11.1 upbm affinity estimate (log intensity, higher = more binding, comparable within an allelic series) with SIX6 [10]; 10.9 upbm affinity estimate (log intensity, higher = more binding, comparable within an allelic series) with SIX6 [11]; 10.9 upbm affinity estimate (log intensity, higher = more binding, comparable within an allelic series) with SIX6 [12]. Besides, the binding signal in the experiment with SIX6 [13] was 10.9 upbm affinity estimate (log intensity, higher = more binding, comparable within an allelic series).

Regarding AGCGGGCC, the binding signal in the experiment with SIX6 [1] was 9.04 upbm affinity estimate (log intensity, higher = more binding, comparable within an allelic series); with SIX6 [2], 8.92 upbm affinity estimate (log intensity, higher = more binding, comparable within an allelic series); with SIX6 [3], 8.88 upbm affinity estimate (log intensity, higher = more binding, comparable within an allelic series); with SIX6 [4] it was 8.96 upbm affinity estimate (log intensity, higher = more binding, comparable within an allelic series); with SIX6 [5], 8.96 upbm affinity estimate (log intensity, higher = more binding, comparable within an allelic series); in the experiment with SIX6 [6], 8.83 upbm affinity estimate (log intensity, higher = more binding, comparable within an allelic series). Moreover, the binding signal in the experiment with SIX6 [7] was 8.88 upbm affinity estimate (log intensity, higher = more binding, comparable within an allelic series); with SIX6 [8], 8.84 upbm affinity estimate (log intensity, higher = more binding, comparable within an allelic series); with SIX6 [9], 9.03 upbm affinity estimate (log intensity, higher = more binding, comparable within an allelic series); with SIX6 [10] it was 8.98 upbm affinity estimate (log intensity, higher = more binding, comparable within an allelic series); with SIX6 [11] it was 8.99 upbm affinity estimate (log intensity, higher = more binding, comparable within an allelic series); with SIX6 [12], 8.89 upbm affinity estimate (log intensity, higher = more binding, comparable within an allelic series). For the same sequence, the binding signal with SIX6 [13] was 8.98 upbm affinity estimate (log intensity, higher = more binding, comparable within an allelic series).
